Key:
Conditions in all cases: Compound Concentration (nM):1000
[1] = tested on: ROCK2
[2] = tested on: ROS1
[3] = tested on: RPS6KA4(Kin.Dom.1-N-terminal)
[4] = tested on: RPS6KA4(Kin.Dom.2-C-terminal)
[5] = tested on: RPS6KA5(Kin.Dom.1-N-terminal)
[6] = tested on: RPS6KA5(Kin.Dom.2-C-terminal)
[7] = tested on: T1, RSK1(Kin.Dom.1-N-terminal)
T1 construct: gene RPS6KA1

[8] = tested on: T2, RSK1(Kin.Dom.2-C-terminal)
T2 construct: gene RPS6KA1

[9] = tested on: T3, RSK2(Kin.Dom.1-N-terminal)
T3 construct: gene RPS6KA3

[10] = tested on: T4, RSK2(Kin.Dom.2-C-terminal)
T4 construct: gene RPS6KA3
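Further: KINOMEscan scanMAX binding as percent activity remaining versus control; lower means stronger binding.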

SMILES | Percent Control [1] [%] | Percent Control [2] [%] | Percent Control [3] [%] | Percent Control [4] [%] | Percent Control [5] [%] | Percent Control [6] [%] | Percent Control [7] [%] | Percent Control [8] [%] | Percent Control [9] [%] | Percent Control [10] [%]
COc1cc(N2CCN(C(C)C)CC2)ccc1Nc1nc(Nc2ccc(F)cc2C(=O)NC[C@@H](O)CO)c2cc[nH]c2n1 [GSK1392956A] | 100 | 52 | 100 | 33 | 100 | 47 | 27 | 78 | 5.7 | 100
NS(=O)(=O)c1ccc(N/N=C2\C(=O)Nc3ccc(-c4cnco4)cc32)cc1 [GW276655] | 2.5 | 96 | 65 | 94 | 97 | 39 | 100 | 100 | 79 | 79
Cl.O=C(Nc1ccc(Oc2ccc3[nH]c(NC(=O)c4ccco4)nc3c2)cc1)Nc1cc(C(F)(F)F)ccc1F [GW683134A] | 57 | 61 | 100 | 82 | 95 | 75 | 100 | 100 | 100 | 100
COc1cc(C)c(N(C)C(=O)CN(C)C)cc1Nc1nc(Nc2cccc(F)c2C(N)=O)c2cc[nH]c2n1 [GSK2219385] | 100 | 84 | 92 | 68 | 100 | 90 | 56 | 96 | 21 | 100
COc1ccc2cc(-c3c(-c4ccncc4)nc(-c4ccc(S(C)(=O)=O)cc4C)n3C)ccc2c1 [SB-633825] | 80 | 69 | 100 | 91 | 95 | 51 | 82 | 97 | 62 | 70
COc1cccc(-c2c[nH]c3c(N/N=C/c4ccncc4)ncnc23)c1 [GW814408X] | 73 | 100 | 100 | 62 | 100 | 100 | 88 | 77 | 75 | 100
CN(C)CCNC(=O)Nc1ccc(N(C)c2ccnc(Nc3ccc(CS(C)(=O)=O)cc3)n2)cc1.Cl [GW830900A] | 9.1 | 61 | 100 | 88 | 100 | 100 | 100 | 84 | 73 | 82
CC(C)COC(=O)c1ccc2c(c1)/C(=C/Nc1ccc(S(N)(=O)=O)cc1)C(=O)N2 [GW416981X] | 21 | 100 | 100 | 67 | 100 | 66 | 100 | 100 | 36 | 97
Nc1ncnc2occ(-c3ccc(NC(=O)Nc4cc(C(F)(F)F)ccc4F)cc3)c12 [GW770249X] | 27 | 56 | 100 | 92 | 55 | 100 | 100 | 100 | 89 | 98
NS(=O)(=O)c1ccc(N/N=C2\C(=O)Nc3ccc(Cl)cc32)cc1 [GW280670X] | 89 | 79 | 100 | 97 | 100 | 100 | 100 | 100 | 100 | 83
COc1cc(C=NNc2ncnc3c2cnn3-c2ccccc2)ccc1O [GW513184X] | 88 | 99 | 100 | 82 | 100 | 85 | 100 | 100 | 88 | 71
CN1CCN(C(=O)c2ccc(NC(=O)Nc3ccc(N(C)c4ccnc(Nc5ccc(CS(C)(=O)=O)cc5)n4)cc3)cc2)CC1.Cl [GW830263A] | 1.5 | 57 | 82 | 74 | 100 | 87 | 100 | 93 | 57 | 86
COc1cc(/C=N/Nc2ncnc3[nH]ncc23)ccc1O [GW578748X] | 33 | 96 | 100 | 5.5 | 100 | 91 | 100 | 100 | 72 | 93
O=C1Nc2ccc(C(=O)c3ccco3)cc2C1=Cc1cc(Cl)c(O)c(Cl)c1 [GW406108X] | 45 | 100 | 100 | 49 | 100 | 67 | 78 | 16 | 26 | 85
CC1=C(C(=O)Nc2ccc3[nH]ncc3c2)C(c2ccc(Cl)c(Cl)c2)CC(=O)N1 (centres unmarked) [GSK299115A] | 0.1 | 98 | 100 | 82 | 100 | 60 | 100 | 81 | 75 | 89
CCc1ccc(Oc2nccc(-c3c(-c4ccc(F)cc4)ncn3C3CCNCC3)n2)cc1 [SB-242719] | 90 | 61 | 100 | 73 | 98 | 87 | 99 | 77 | 97 | 94
COc1ccc2c(-c3ccnc(Nc4cccc(OC(F)(F)F)c4)n3)cnn2n1 [GW810372X] | 100 | 96 | 100 | 100 | 100 | 87 | 100 | 100 | 95 | 90
C[C@@H](Oc1cc(-n2cnc3ccc(OC4CCN(C)CC4)cc32)sc1C(N)=O)c1ccccc1Cl [GSK579289A] | 83 | 100 | 100 | 3.2 | 100 | 38 | 71 | 86 | 23 | 98
Cl.O=S1CCN(Cc2ccc(-c3ccc4ncnc(Nc5ccc(OCc6ccccc6)c(F)c5)c4c3)o2)CC1 [GW576924A] | 94 | 100 | 100 | 100 | 100 | 100 | 100 | 100 | 100 | 100
COc1cc2ncn(-c3cc(O[C@H](C)c4ccccc4Cl)c(C(N)=O)s3)c2cc1OC [GSK237701A] | 83 | 92 | 92 | 68 | 100 | 72 | 96 | 87 | 50 | 77

— PMC7826789 (International Journal of Molecular Sciences, 2021)
